Source: PubChem BioAssay AID1942 (Johns Hopkins Ion Channel Center, 2009)
In all, about 2,400 compounds went through this assay and about 580 (24%) were called active. A selection follows. Unmarked numbers belong to inactive results.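 The calls were made as follows: active = activity change at or above the mean plus 3 SD of buffer wells without dofetilide, per plate; inactive = the rest.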

biological target: Potassium voltage-gated channel subfamily KQT member 2 (Rattus norvegicus) (UniProt O88943); experiment: KCNQ2 potentiation in CHO cells – cell-based, FluxOR thallium flux, counter-screen for hERG block protector project, confirmation (AID 1942); conditions: FluxOR thallium flux fluorescence, at 10 µM, hits give high values;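 also: normalized value minus buffer-control mean plus three SD of buffer wells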
Sequence (O88943 whole entry, looked up): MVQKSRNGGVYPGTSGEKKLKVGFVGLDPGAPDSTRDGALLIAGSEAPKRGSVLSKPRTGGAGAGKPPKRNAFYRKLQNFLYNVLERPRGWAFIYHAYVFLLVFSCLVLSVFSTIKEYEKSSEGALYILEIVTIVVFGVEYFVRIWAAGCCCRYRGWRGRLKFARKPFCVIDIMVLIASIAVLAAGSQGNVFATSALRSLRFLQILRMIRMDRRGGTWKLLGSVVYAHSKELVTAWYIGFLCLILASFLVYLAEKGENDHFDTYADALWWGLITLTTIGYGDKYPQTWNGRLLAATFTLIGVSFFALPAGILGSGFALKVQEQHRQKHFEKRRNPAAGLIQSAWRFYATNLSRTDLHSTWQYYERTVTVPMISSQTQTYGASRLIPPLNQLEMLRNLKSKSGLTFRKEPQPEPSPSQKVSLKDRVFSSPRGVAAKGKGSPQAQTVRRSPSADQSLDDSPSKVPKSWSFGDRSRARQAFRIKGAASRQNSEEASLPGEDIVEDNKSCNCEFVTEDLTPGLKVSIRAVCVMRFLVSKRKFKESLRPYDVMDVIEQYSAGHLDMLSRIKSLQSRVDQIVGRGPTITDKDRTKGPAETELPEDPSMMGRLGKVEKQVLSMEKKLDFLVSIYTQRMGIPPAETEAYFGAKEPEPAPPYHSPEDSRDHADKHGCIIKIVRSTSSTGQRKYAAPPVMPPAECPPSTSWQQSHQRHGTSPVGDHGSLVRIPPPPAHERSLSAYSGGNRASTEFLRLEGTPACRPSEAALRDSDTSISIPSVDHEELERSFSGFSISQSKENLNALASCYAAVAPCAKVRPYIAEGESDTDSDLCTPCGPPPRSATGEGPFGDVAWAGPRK

Q: How did the activity change, less the hit threshold turn out when `CCn1cc(CCC(=O)NCc2cccc(OC)c2OC)c2ccccc21` was run?
A: Its activity change, less the hit threshold is -13%.

Q: Which activity change, less the hit threshold does the source give for `O=C(NNC(=S)NC(=O)c1sc2ccccc2c1Cl)c1ccc(Cl)cc1` here?
A: Its activity change, less the hit threshold is 11.1% (active).

Q: How did the activity change, less the hit threshold turn out when `Cc1ccccc1C(=O)c1cn[nH]c1-c1ccccc1O` was run?
A: Its activity change, less the hit threshold is -32.5%.

Q: Which activity change, less the hit threshold does the source give for `CCC1(CC)Cc2ccccc2-c2[nH]c(=S)[nH]c(=O)c21` here?
A: The activity change, less the hit threshold was -28.1%.

Q: Which activity change, less the hit threshold does the source give for `O=c1[nH]c(SCc2cccc(Cl)c2)nc2ccccc12` here?
A: The activity change, less the hit threshold was -14.1%.

Q: How did the activity change, less the hit threshold turn out when `Cc1ccc(NC(=O)CN2C(=O)S/C(=C\c3cccn3-c3cccc(C(=O)O)c3)C2=O)c(C)c1` was run?
A: Its activity change, less the hit threshold is -17.1%.

Q: Which activity change, less the hit threshold does the source give for `COc1ccc(CCNC(=O)C(=O)Nc2ccc3c(c2)OCO3)cc1OC` here?
A: The activity change, less the hit threshold was -19%.

Q: For `COc1ccccc1C(=O)NC(=S)NNC(=O)c1sc2ccccc2c1Cl`, which activity change, less the hit threshold is on record?
A: Its activity change, less the hit threshold is 77% (active).

Q: How did the activity change, less the hit threshold turn out when `c1ccc(-c2csc(Nc3ccc4c(c3)OCCO4)n2)cc1` was run?
A: The activity change, less the hit threshold was -20.3%.

Q: `C=CCNC(=S)N/N=C(\C)c1ccc(OC)cc1` was tested. Which activity change, less the hit threshold did it give?
A: Its activity change, less the hit threshold is -13.1%.

Q: `S=c1nc(-c2ccc(Br)cc2)[nH]c2ccccc12` was tested. Which activity change, less the hit threshold did it give?
A: The activity change, less the hit threshold was 100% (active).

Q: With `O=C(NC(C(=O)c1ccccc1)n1cnccc1=O)c1ccccc1` (stereo not drawn) as the compound, how does the activity change, less the hit threshold read?
A: Its activity change, less the hit threshold is -8.7%.

Q: `O=C1C(=Cc2cccn2-c2ccc(O)cc2)C(=O)c2ccccc21` was tested. Which activity change, less the hit threshold did it give?
A: The activity change, less the hit threshold was -25.6%.

Q: How did the activity change, less the hit threshold turn out when `COc1cc(Br)cc(C=Nc2cccc(C(F)(F)F)c2)c1O` was run?
A: The activity change, less the hit threshold was 5.7% (active).

Q: How did the activity change, less the hit threshold turn out when `O=C(COc1ccc2ccccc2c1)Nc1ccc(Br)cc1C(=O)O` was run?
A: Its activity change, less the hit threshold is -9%.

Q: `COc1ccc(-c2cnn(C3CCS(=O)(=O)C3)c2N)cc1` (stereo not drawn) was tested. Which activity change, less the hit threshold did it give?
A: Its activity change, less the hit threshold is -16.8%.

Q: With `Cc1ccc(NN=Nc2nc3c([nH]2)c(=O)n(C)c(=O)n3C)cc1` as the compound, how does the activity change, less the hit threshold read?
A: The activity change, less the hit threshold was -16.4%.

Q: Which activity change, less the hit threshold does the source give for `COC(=O)C1=C(C)N(CC2CCCO2)C(=O)/C1=C\c1ccc(O)cc1` (stereo not drawn) here?
A: The activity change, less the hit threshold was -0.1%.

Q: With `COc1cc(OC)cc(C(=O)NNC(=O)C(=O)Nc2cc(OC)c(Cl)cc2OC)c1` as the compound, how does the activity change, less the hit threshold read?
A: Its activity change, less the hit threshold is 49.6% (active).

Q: With `CC(C)(C)c1csc(NNC(=O)c2ccc(Cl)cc2)n1` as the compound, how does the activity change, less the hit threshold read?
A: The activity change, less the hit threshold was -7.6%.

Q: For `c1ccc(Cn2ncc3c(N4CCN(C(c5ccccc5)c5ccccc5)CC4)ncnc32)cc1`, which activity change, less the hit threshold is on record?
A: Its activity change, less the hit threshold is -29.3%.

Q: For `Cc1cccc(OCC(=O)NC2CCCc3ccccc32)c1C` (stereo not drawn), which activity change, less the hit threshold is on record?
A: Its activity change, less the hit threshold is -34.2%.

Q: For `O=C(NC(=S)Nc1ccccc1F)c1ccc(Br)o1`, which activity change, less the hit threshold is on record?
A: The activity change, less the hit threshold was 59.7% (active).

Q: Which activity change, less the hit threshold does the source give for `COCCNC(=O)C(c1ccncc1)N(C(=O)Cn1nnc2ccccc21)c1ccc(OC)cc1` (stereo not drawn) here?
A: The activity change, less the hit threshold was -20.7%.

Q: How did the activity change, less the hit threshold turn out when `COc1cc(NC(=O)c2ccc3c(c2)OCO3)ccc1NC(=O)c1cccs1` was run?
A: The activity change, less the hit threshold was -18.6%.

Q: How did the activity change, less the hit threshold turn out when `O=C(Nc1ccsc1C(=O)O)c1ccccc1Cl` was run?
A: The activity change, less the hit threshold was -14.7%.

Q: How did the activity change, less the hit threshold turn out when `C=CCn1c(O)c(N=NC(=S)Nc2ccc(OC)c(Cl)c2)c2ccccc21` was run?
A: The activity change, less the hit threshold was 3.8% (active).

Q: `O=[N+]([O-])c1ccc(O)c2ncccc12` was tested. Which activity change, less the hit threshold did it give?
A: Its activity change, less the hit threshold is 22.1% (active).

Q: For `Cc1nnc2ccc(-c3cccc(NC(=O)c4ccc(Cl)nc4)c3)nn12`, which activity change, less the hit threshold is on record?
A: The activity change, less the hit threshold was -16.1%.

Q: How did the activity change, less the hit threshold turn out when `N#Cc1c(NC(=O)c2cc(-n3cnnc3)ccc2Cl)sc2c1CCCC2` was run?
A: The activity change, less the hit threshold was -10.6%.

Q: For `Cc1cc(C)n2nc(SCC(=O)NC3CCCCC3C)nc2n1` (stereo not drawn), which activity change, less the hit threshold is on record?
A: Its activity change, less the hit threshold is -30.3%.

Q: With `O=C(NC(=S)Nc1ccccc1Br)c1ccco1` as the compound, how does the activity change, less the hit threshold read?
A: The activity change, less the hit threshold was 18.2% (active).

Q: How did the activity change, less the hit threshold turn out when `CCCN(CCC)C(=S)NC(=O)c1ccc(Cl)cc1Cl` was run?
A: The activity change, less the hit threshold was 55% (active).

Q: With `Cc1cccc(N/C(N)=N/c2nc(C)cc(=O)[nH]2)c1` as the compound, how does the activity change, less the hit threshold read?
A: Its activity change, less the hit threshold is -13.7%.

Q: Which activity change, less the hit threshold does the source give for `Cc1ccc(S(=O)(=O)Nc2c(C)[nH]c(=O)[nH]c2=O)cc1C` here?
A: Its activity change, less the hit threshold is -17.9%.

Q: For `CC1=C(C#N)C(Nc2cc(C)ccn2)(C(F)(F)F)C(=O)N1` (stereo not drawn), which activity change, less the hit threshold is on record?
A: Its activity change, less the hit threshold is -18.4%.

Q: How did the activity change, less the hit threshold turn out when `CN1CCN(c2ccc(NC(=O)c3ccc(Br)o3)cc2)CC1` was run?
A: The activity change, less the hit threshold was -6.3%.

Q: How did the activity change, less the hit threshold turn out when `O=C1c2cccc3cccc(c23)C(=O)C1(O)O` was run?
A: Its activity change, less the hit threshold is -5.4%.

Q: Which activity change, less the hit threshold does the source give for `CC1CN(S(=O)(=O)c2ccc(-c3nc4ccccc4s3)cc2)CC(C)O1` (stereo not drawn) here?
A: The activity change, less the hit threshold was -3.8%.

Q: How did the activity change, less the hit threshold turn out when `CCn1c(SCC(=O)NC(=O)NCc2ccco2)nc2sc(C)c(C)c2c1=O` was run?
A: Its activity change, less the hit threshold is 19.7% (active).

Q: For `O=C(O)CN1C(=O)c2ccc(Oc3ccc4c(c3)C(=O)N(CC(=O)O)C4=O)cc2C1=O`, which activity change, less the hit threshold is on record?
A: The activity change, less the hit threshold was -11.1%.

Q: For `COc1ccc(-c2nc(=S)c3c([nH]2)Oc2ccc(C)cc2C3)cc1O`, which activity change, less the hit threshold is on record?
A: Its activity change, less the hit threshold is -18.3%.

Q: How did the activity change, less the hit threshold turn out when `S=c1nc(SCc2ccccc2)[nH]c2ccccc12` was run?
A: Its activity change, less the hit threshold is 73.5% (active).

Q: `Cc1nonc1CN(C)C(=O)c1ccc(OC2CCN(Cc3ccccn3)CC2)cc1` was tested. Which activity change, less the hit threshold did it give?
A: The activity change, less the hit threshold was -5.7%.

Q: How did the activity change, less the hit threshold turn out when `Cc1nn(-c2ccccc2)c(N2CCCC2)c1/C=N/O` was run?
A: Its activity change, less the hit threshold is -13.5%.

Q: For `CC(=O)c1n[nH]nc1NC(=O)c1ccccc1`, which activity change, less the hit threshold is on record?
A: The activity change, less the hit threshold was -9.7%.

Q: For `Cc1cc(NC(C)C)n2c(nc3ccccc32)c1C#N`, which activity change, less the hit threshold is on record?
A: Its activity change, less the hit threshold is -21.5%.

Q: With `CCN(CC)S(=O)(=O)c1ccc2[nH]c(=O)cc(C(=O)Nc3cccc(C(C)=O)c3)c2c1` as the compound, how does the activity change, less the hit threshold read?
A: The activity change, less the hit threshold was -14.9%.
